DAX1 inh-1 – inhibits human nuclear receptor DAX1 | inhibition, % at 6.75 µM | HEK293 Gal4-DAX1 luciferase reporter, luminescence | P51843 | hit rate 0.99% among 340,000;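 active = inhibition above the mean over all tested compounds plus 3 SD, cut at about 4.2% in these data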;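 note: 0% = DAX1-transfected cells with DMSO and 100% = empty-vector control cells with DMSO; inhibition shows as a rise in luminescence from relieved DAX1 repression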
ssDAF-12 act – S. stercoralis DAF-12 activation, primary screen; HEK293 ssDAF-12/GRIP1 lit1-tk-luc reporter, luminescence; % of 3 µM dafachronic acid response; activation, % at 6.8 µM; hit rate 1% among 370,000; AID 652126;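 active = activation above the mean over all tested compounds plus 3 SD, cut at about 0.9% in these data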;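 note: 0% = DMSO-only wells and 100% = 3 µM delta7-dafachronic acid wells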
DAX1 inh-2 – inhibitors of DAX1 repression of SF-1 activated StAR promoter; HEK293T StAR-luciferase reporter, SF-1/DAX-1 repression relief; inhibition, % at 6.8 µM; hit rate 1.1% among 370,000;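 active = inhibition above the mean over all tested compounds plus 3 SD, cut at about 3.6% in these data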;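 note: 0% = DAX-1 cells with DMSO and 100% = cells lacking DAX-1 with DMSO; higher inhibition means more luminescence from relief of DAX-1 repression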
hcDAF12 agonist – H. contortus DAF-12 activation, primary screen | HEK293 hcDAF-12 lit1-tk-luc reporter, luminescence; 0% DMSO, 100% Δ7-dafachronic acid | activation, % at 6.8 µM | hit rate 1.4% among 370,000;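 active = activation above the mean of all tested compounds plus 3 SD, cut at about 5.5% in these data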;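 note: 100% = response to 3 µM Δ7-dafachronic acid high control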
hgDAF-12 ag – hgDAF-12 agonism, primary luciferase screen; HEK293 GAL4-hgDAF12 UAS-luciferase reporter, agonist luminescence; normalized to butyrate control; AID 687014; activation, % at 6.8 µM; hit rate 1.8% among 370,000;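 active = activation above a cutoff set at the mean of all screened compounds plus 3 SD, cut at about 10% in these data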;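 note: 0% = DMSO wells and 100% = sodium butyrate wells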
LXRb hcDAF ctr – counter-screen for hcDAF-12 agonists: agonists of human LXR-beta; shares compounds with hcDAF12 agonist; HEK293 Gal4-LXR tk-luc reporter, luminescence, 24 h; normalized: DMSO 0%, positive control 100%; activation, % at 6.8 µM; 3,400 tested, under 10 active;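 active = mean percent activation of the reporter above a cutoff set as the average over tested compounds plus their standard deviation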
Target sequence (P55055 whole entry, looked up, the tested form may be a part): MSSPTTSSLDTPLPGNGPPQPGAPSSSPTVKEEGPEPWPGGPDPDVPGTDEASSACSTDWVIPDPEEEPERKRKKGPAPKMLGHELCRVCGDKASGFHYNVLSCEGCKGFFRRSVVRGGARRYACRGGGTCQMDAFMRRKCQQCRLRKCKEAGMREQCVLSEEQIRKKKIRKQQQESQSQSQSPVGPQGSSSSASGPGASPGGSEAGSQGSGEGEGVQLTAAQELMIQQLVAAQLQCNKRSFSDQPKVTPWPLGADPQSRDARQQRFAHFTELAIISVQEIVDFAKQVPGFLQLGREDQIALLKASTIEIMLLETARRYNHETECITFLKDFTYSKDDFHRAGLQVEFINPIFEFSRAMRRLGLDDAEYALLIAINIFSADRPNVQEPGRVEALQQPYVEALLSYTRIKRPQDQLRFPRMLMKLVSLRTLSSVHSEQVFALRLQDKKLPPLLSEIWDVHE
hcDAF12 conf – confirmation of H. contortus DAF-12 agonists; activation, % at 6.8 µM; HEK293 hcDAF-12 lit1-tk-luc reporter, luminescence; % of Δ7-dafachronic acid response; AID 743032; shares compounds with hcDAF12 agonist; hit rate 61% among 3,400;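 active = mean activation across triplicate tests above the threshold derived from the earlier primary screen, cut at about 5.5% in these data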;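 note: 0% = DMSO only wells and 100% = 3 µM Δ7-dafachronic acid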
hgDAF12 conf – confirmation of H. glycines DAF-12 agonists; activation, % at 6.8 µM; shares compounds with hgDAF-12 ag; hit rate 80% among 3,300; HEK293 GAL4-hgDAF12 luciferase reporter, agonist mode; percent of butyrate response;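 active = mean activation over triplicate wells above the hit cutoff derived from the earlier primary screen, cut at about 11% in these data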;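 note: 0% = DMSO low control and 100% = 2 mM sodium butyrate high control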
LXR ag 2 – LXR-beta agonism as DAF-12 counter-screen; shares compounds with hgDAF-12 ag; HEK293 Gal4-LXR luciferase reporter, 24 h; activation, % at 6.8 µM; 3,300 tested, under 10 active;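 active = mean activation of the triplicate above a set limit carried over from the primary screen, none filed active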
* = called active by the depositor; nt = not tested or not shown. A selection: hits, their analogues and other compounds. The true share with any hit is near 4.1%.

SMILES	DAX1 inh-1	ssDAF-12 act	DAX1 inh-2	hcDAF12 agonist	hgDAF-12 ag	LXRb hcDAF ctr	hcDAF12 conf	hgDAF12 conf	LXR ag 2
Cc1ccc(NC(=O)c2ccoc2C)cc1C	0	0	3	6.9*	14*	1	5	12*	0
Cc1ccc(-c2cnc3cccnn23)cc1F	nt	-1	3	1	9	nt	nt	nt	nt
CCn1c(/C=C/c2ccccc2[N+](=O)[O-])nc2ccccc2c1=O	0	-1	-1	-1	-1	nt	nt	nt	nt
COc1ccc(C2C(C(=O)Nc3ccc(F)cc3F)CCC(=O)N2c2ccc(OC)cc2)cc1 (stereo not given)	nt	0	-1	-1	2	nt	nt	nt	nt
Nc1cccc(-c2nc3ccccc3s2)c1	1	1.4*	3	12*	13*	1	6.4*	nt	nt
CCCCC12CN3CCN(CC(C3)/C1=N\NC(=O)c1ccccc1N)C2	2	0	3	9.4*	11*	0	-1	nt	nt
Cc1cccc2c(N=NC(=O)C(C)n3cnc4ccccc4c3=O)c(O)[nH]c12 (stereo not given)	0	-1	0	0	-1	nt	nt	nt	nt
Cc1ccc2nc(NC(=O)/C=C/c3ccc4c(c3)OCO4)sc2c1	1	0	0	-2	-3	nt	nt	nt	nt
COc1ccc(N=c2oc3ccc(OC)cc3cc2-c2nc3ccccc3[nH]2)cc1	2	2.5*	2	6.7*	15*	0	5	10*	0
COc1cccc2c1[C@H](/C=C/c1ccccc1)[C@@H]([C@H](O)CO)OC2	nt	-1	-1	-1	-2	nt	nt	nt	nt
O=C(Nc1nc2ccccc2[nH]1)c1ccccc1OC(F)F	-2	1	3	13*	14*	2	14*	14*	1
O=C(Nc1ccccc1O)c1c(O)c2c([nH]c1=O)CCCC2	5.0*	1.5*	3	8.0*	19*	1	6.9*	16*	1
COCCNC(=S)N(C)[C@H]1C[C@H]2c3[nH]c4c(-c5ccccc5)cccc4c3CCN2C[C@H]1[C@H](C)O	nt	-1	1	-2	-1	nt	nt	nt	nt
Cc1ccc(-c2cc(-c3ccc(C)cc3O)[nH]n2)cc1	5.1*	2.9*	3	15*	19*	2	10*	22*	1
COc1ccc(-c2csc(Nc3cccc(C)n3)n2)cc1	8.7*	1.0*	3	6.8*	14*	1	5	19*	1
COc1ccc(NC(=O)COC(=O)CC2CCCCC2)cc1	1	0	-1	0	0	nt	nt	nt	nt
Nn1c(SCC(=O)Nc2ccc(OCc3ccccc3)cc2)nnc1-c1cc(-c2ccc(F)cc2)n[nH]1	nt	-1	-2	0	2	nt	nt	nt	nt
Nc1ccc(F)c(CN2CCN(c3ncc(Cc4ccccc4)cn3)CC2)c1	nt	-2	-3	-3	-6	nt	nt	nt	nt
O=C(O)c1ccc(-c2nc3ccccc3s2)o1	-3	-1	1	2	5	nt	nt	nt	nt
O=C(NN=Cc1ccccc1Cl)C(=O)Nc1cccc(C(F)(F)F)c1	nt	-1	0	-1	-1	nt	nt	nt	nt
CN1N=C(C(=O)N2CCc3c([nH]c4ccccc34)C2c2c(F)cccc2Cl)CCC1=O (stereo not given)	5.3*	1	2	6.7*	15*	0	6.7*	7	0
Cc1cccc(NC(=O)CCSc2ccccn2)c1	0	0	1	-2	7	nt	nt	nt	nt
O=C(Nc1ccc(-c2nc3ccccc3o2)cc1)C1CCCO1 (stereo not given)	0	1.1*	3	9.7*	15*	2	7.6*	21*	1
Cc1ccc2cc(NC(=O)c3cccc(F)c3)ccc2n1	3	0	3	8.2*	15*	1	4	20*	1
Nc1nc(-c2cccnc2)nc2sc3c(c12)CCCC3	2	1.5*	4.5*	8.7*	20*	1	4	15*	1
SMILES	DAX1 inh-1	ssDAF-12 act	DAX1 inh-2	hcDAF12 agonist	hgDAF-12 ag	LXRb hcDAF ctr	hcDAF12 conf	hgDAF12 conf	LXR ag 2
O=c1c2ccccc2cnn1-c1ccc(Br)cc1	2	2.1*	3.9*	11*	16*	1	12*	nt	nt
Cc1csc2ncc(C(=O)Nc3ccon3)c(=O)n12	-1	-1	0	9.5*	2	0	1	nt	nt
Nc1cccn2c(-c3ccc(Cl)cc3)cnc12	2	1	3	7.4*	16*	1	10*	18*	1
CCCCCCCCN1C(=O)[C@@H](CC(=O)NCc2cccs2)C[C@@]2(C(=O)OC)C1=C[C@H](C(C)C)O[C@@H]2C1CC1	nt	-1	-1	0	5	nt	nt	nt	nt
O=C(CSc1ccccc1)NC1CCCCN(Cc2cccc(Cl)c2)C1=O (stereo not given)	nt	-2	-1	-5	-4	nt	nt	nt	nt
c1cncc(-c2noc(-c3ccc4ccccc4c3)n2)c1	0	1.0*	3	8.8*	17*	1	5	19*	1
COc1cc(/C=N/N(C)c2ccccc2)ccc1O	3	0	3	7.5*	17*	2	8.2*	18*	1
Cc1cc(C)n2nc(-c3ccc(Cl)cc3)cc2n1	4	1.9*	1	13*	11*	1	12*	nt	nt
COc1cccc(NC(=O)c2ccc3c(c2)OCCO3)c1	-3	1	2	11*	14*	1	6.9*	16*	1
Cc1cc(NC(=O)Nc2ccccc2F)ccc1Br	3	1	3	7.1*	21*	1	6.3*	18*	1
COCc1cc(N2CCN(C(=O)OC(C)(C)C)C[C@H]2C)ccc1N1C[C@@H](C)O[C@@H](C)C1	nt	-1	-3	-2	3	nt	nt	nt	nt
Cc1ccc(Cn2nnc3c2-c2ccccc2S(=O)(=O)N(C)C3)cc1	nt	-2	-1	-2	-3	nt	nt	nt	nt
Cn1c(=O)n(CCOc2ccc([N+](=O)[O-])cc2)c2ccccc21	1	-1	0	0	5	nt	nt	nt	nt
Cc1c(C)n(Cc2ccc(-c3ccccc3C(=O)O)cc2)c2ccc(C(=O)N[C@@H](C)c3ccc([N+](=O)[O-])cc3)cc12	nt	-1	0	-2	5	nt	nt	nt	nt
Cc1ccsc1C(=O)Nc1nc2ccccc2[nH]1	-2	1.1*	4.5*	10*	17*	1	10*	17*	1

Assay outcomes as filed in PubChem.
